Target: T1, Tyrosine-protein kinase ZAP-70 (Homo sapiens) (UniProt P43403)
T1 sequence (whole entry): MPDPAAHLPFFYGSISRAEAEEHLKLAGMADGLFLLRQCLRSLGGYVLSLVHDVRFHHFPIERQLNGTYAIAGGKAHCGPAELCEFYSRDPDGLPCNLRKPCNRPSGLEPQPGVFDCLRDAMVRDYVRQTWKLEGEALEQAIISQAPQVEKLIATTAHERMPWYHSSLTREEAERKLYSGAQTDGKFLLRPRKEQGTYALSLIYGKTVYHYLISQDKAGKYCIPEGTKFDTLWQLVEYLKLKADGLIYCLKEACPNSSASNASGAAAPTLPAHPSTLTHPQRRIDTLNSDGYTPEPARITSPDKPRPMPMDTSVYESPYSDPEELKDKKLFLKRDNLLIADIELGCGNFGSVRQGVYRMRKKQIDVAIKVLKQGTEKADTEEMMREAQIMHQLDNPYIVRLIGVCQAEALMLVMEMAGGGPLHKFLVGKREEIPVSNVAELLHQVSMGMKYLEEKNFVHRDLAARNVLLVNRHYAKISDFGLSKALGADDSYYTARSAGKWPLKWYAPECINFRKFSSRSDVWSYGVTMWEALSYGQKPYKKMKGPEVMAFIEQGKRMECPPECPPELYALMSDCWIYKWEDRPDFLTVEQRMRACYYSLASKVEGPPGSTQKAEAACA
Conditions: at 10 µM

Row | Structure (SMILES) | residual activity
1 | O=C1NC(=O)c2c1c1c3ccccc3[nH]c1n1cncc21 | 102%
2 | NC(=O)Nc1sc(-c2ccc(F)cc2)cc1C(N)=O | 107%
3 | COc1cc2nccc(Oc3ccc(NC(=O)Nc4cc(C)on4)c(Cl)c3)c2cc1OC | 107%
4 | COc1cc2ncnc(Nc3ccc(O)c(Br)c3)c2cc1OC | 105%
5 | C[C@@H](N)[C@H]1CC[C@H](C(=O)Nc2ccncc2)CC1 | 122%
6 | O=C1NC(=O)c2cc(Nc3ccc(F)cc3)c(Nc3ccc(F)cc3)cc21 | 119%
7 | O=C1NC(=O)/C(=C/c2ccc3c(c2)OC(F)(F)O3)S1 | 102%
8 | O=C1Nc2ccccc2/C1=C1/Nc2ccccc2/C1=N\OCCC(O)CO (stereo not given) | 98%
9 | Nc1nccc(-c2c(-c3ccc(F)cc3)ncn2C2CCNCC2)n1 | 124%
10 | NC(=O)c1ccc2[nH]c(-c3ccc(Oc4ccc(Cl)cc4)cc3)nc2c1 | 96%
11 | Cn1cc(/C=C2\C(=O)Nc3ccc(S(N)(=O)=O)cc32)c2ccccc21 | 125%
12 | CO[C@H]1[C@@H](OC)C[C@H](C)[C@@H](OC)C2=CC(=O)C=C(NC(=O)/C(C)=C/C=C/[C@H](OC)[C@@H](OC(N)=O)/C(C)=C/[C@@H]1C)C2=O | 112%
13 | CCN(CC)CCCCN1c2ccccc2Oc2ccc(Cl)cc21 | 124%
14 | O=C1Nc2ccc(Br)cc2/C1=C\c1cc2c([nH]1)CCCC2 | 124%
15 | COc1cc2ncnc(N3CCN(C(=O)Nc4ccc(Oc5ccccc5)cc4)CC3)c2cc1OC | 98%
16 | CC[n+]1c(/C=C/N(C)c2ccccc2)n(-c2ccccc2)c2ccc(-c3nc4ccccc4s3)cc21 | 130%
17 | O=Nc1c(-c2c(O)[nH]c3ccccc23)[nH]c2ccccc12 | 91%
18 | O=c1cc(N2CCOCC2)oc2c1ccc1ccccc12 | 93%

Row | Structure (SMILES) | residual activity
19 | COc1cc2ncnc(Nc3cccc(Cl)c3)c2cc1OC | 125%
20 | Oc1c2ccccc2c2c3c(cccc13)N=N2 | 98%
21 | Cn1nc2c3c(cccc31)C(=O)c1ccccc1-2 | 85%
22 | Oc1ccc(-c2nc(-c3ccc(F)cc3)c(-c3ccncc3)[nH]2)cc1 | 119%
23 | Ic1cccc(CSc2nnc(-c3ccncc3)o2)c1 | 102%
24 | O=C1NC(=O)/C(=C\c2ccc3nccnc3c2)S1 | 94%
25 | Cc1ccc(NC2=CC(=O)c3sc(C)nc3C2=O)cc1 | 96%
26 | COc1ccc(-c2cnc3c(-c4ccsc4)cnn3c2)cc1 | 128%
27 | O=c1cc(-c2cccc3c2Sc2ccccc2S3)oc(N2CCOCC2)c1 | 85%
28 | COc1ccc(CNc2nc(N(CCO)CCO)nc3c2ncn3C(C)C)cc1 | 88%
29 | CC(C)[C@H](CO)Nc1nc(Nc2cc(N)cc(Cl)c2)c2ncn(C(C)C)c2n1 | 98%
30 | Cc1nc(-c2ccccc2)c(-c2ccncc2)o1 | 135%
31 | CCOc1cc2ncnc(Nc3cccc(Br)c3)c2cc1OCC | 119%
32 | O=c1cc(N2CCNCC2)oc2c(-c3ccccc3)cccc12 | 99%
33 | O=C(Nc1ccc(Cl)cc1)c1ccccc1NCc1ccncc1 | 142%
34 | Nc1ncnc2[nH]nc(Nc3ccc(F)cc3)c12 | 98%
35 | CCC(=O)Nc1ccc2ncnc(Nc3cccc(Br)c3)c2c1 | 109%
